According to PubChem BioAssay AID2685 (National Center for Advancing Translational Sciences (NCATS), 2010):
The campaign covered roughly 320,000 compounds. About 2,100 (0.66%) were called active. Another 53% or so got no clear call; they are omitted. This is one part of a sample in which actives are shown more often than they occur. Calls come from the whole dose curve; as a rule, active = well fitted inhibition curve with a large enough effect in the signal ratio, with a control signal flat (not every such curve was filed as active); inconclusive = small, poorly fitted or top-dose-only effect, or effect the other way, or a change in a side signal; inactive = flat fitted curve, though single readings scatter; the % refers to the signal ratio.

Assay: qHTS Assay for Lipid Storage Modulators in Drosophila S3 Cells;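 for cell number change: cells counted by Cell Tracker Red CMTPX staining in the red channel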
Settings: BODIPY lipid droplet fluorescence, 18-24 h, cells fed with added oleic acid; cell number change: measured here: cell count max response; series mostly up to 46.1 µM
Procedure, shortened: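 Laser-scanning cytometry quantifies lipid droplet accumulation (500–530 nm total intensity; droplet/cell object ratio) in oleic acid-fed (400 uM added) Drosophila S3 cells treated with a concentration series. 20 uM Triacsin C defined 100% inhibition.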
Potency is the fitted concentration of half-maximal effect.

Row | SMILES | Potency | cell number change [%]
1 | Cn1c(C(=O)Nc2ccccc2)cc2sccc21 | inactive | -17.5
2 | CC(=O)c1cccc(NC(=O)Nc2ccc(C(=O)N3CCCC3)cc2)c1 | inactive | 14.3
3 | COc1cccc(N2CCN(CC(=O)Nc3ccnn3C3CCCC3)CC2)c1 | 10.3 µM (active) | -10.7
4 | CN1CCN(C(=O)/C(=C\c2ccccc2)c2ccccc2)CC1 | 18.4 µM (active) | -17.9
5 | CCN1C(=O)[C@@H]2[C@@H](c3ccc(-c4ccc5c(c4)OCO5)c(OC)c3)N3CCCC[C@@]3(C(=O)OC)[C@@H]2C1=O | inactive | 
6 | Cc1ccc(S(=O)(=O)N2CCN(C(=O)CN3CCCSc4ccccc43)CC2)cc1 | inactive | 6.28
7 | CNCCCOc1ccc(C)cc1Br | 20.6 µM (active) | -34.9
8 | CCCCCCN1C2=NCCCN2c2ccccc21 | inactive | -6.55
9 | CC1(C)Cc2c(sc3ncnc(NN)c23)CO1 | inactive | 28.8
10 | O=C(CN1C(=O)CCS(=O)(=O)c2ccccc21)Nc1cccc(Cl)c1 | inactive | -9.4
11 | Cc1cc(C)n(CC(=O)NC2CCCc3c2cnn3-c2ccc(C)c(C)c2)n1 (stereo unspecified) | 16.4 µM (active) | -23
12 | O=C(CN(C(=O)CCC(=O)Nc1ccccn1)c1ccc2c(c1)OCCO2)NCCc1ccccc1 | inactive | -14.1
13 | Cc1ccc(S(=O)(=O)N2CCCOC2)cc1 | 20.6 µM (active) | -23.3
14 | Cc1ccc(-c2nnc(SCC#N)n2N)cc1 | inactive | 6.27
15 | COc1ccc(C(c2nnnn2C(C)C)N2CCN(C(=O)c3ccco3)CC2)cc1 (stereo unspecified) | 0.0259 µM (active) | 10.1
16 | Cc1cc(=O)[nH]c(SCC(=O)N2CCCCC2)n1 | inactive | 4.95
17 | Cc1ccccc1NC(=O)CSc1ccc(-c2ccco2)nn1 | inactive | -9.57
18 | O=c1[nH]cnc2scc(-c3ccccc3)c12 | inactive | -0.547
19 | Cc1cc(O)cc2c1C(c1ccc(F)cc1)CC1(CC(C)(C)NC(=S)N1)O2 (stereo unspecified) | inactive | 11.1
20 | CCOC(=O)C1CCN(CCC(=O)Nc2ccc(Br)c(C)c2)CC1 | inactive | 0.794
21 | CCC1Oc2ccccc2N(CC(=O)NC2CCCCC2C)C1=O (stereo unspecified) | 29.1 µM (active) | -4.58
22 | Cc1ccc(-c2nn(-c3ccccc3)c3[nH]c(=O)c(CNCCN(C)C)cc23)cc1 | inactive | -8.5
23 | CNC(=O)c1ccc(NC(=O)CC23CC4CC(CC(C4)C2)C3)cc1 | inactive | 12.8
24 | COc1cccc(NC(=O)CC2C(=O)NC3CCCCC3N2C(=O)c2ccc(F)cc2)c1 (stereo unspecified) | inactive | 36.9

Row | SMILES | Potency | cell number change [%]
25 | Cc1ccc(-n2ncc3c(=O)[nH]c(SCC(=O)N4CCCc5ccccc54)nc32)cc1 | inactive | 
26 | CN(Cc1ccccc1)C(=O)COc1ccc(N(C)S(=O)(=O)c2ccc(F)cc2)cc1 | inactive | -1.11
27 | COc1ccccc1CNC(=O)c1cccs1 | inactive | -14
28 | Cc1ccn2cc(-c3cccc(S(=O)(=O)N4CC(C)OC(C)C4)c3)nc2c1 (stereo unspecified) | inactive | 5.5
29 | CCOc1ccc(-c2ccc(NS(=O)(=O)c3cc([N+](=O)[O-])c(C)c([N+](=O)[O-])c3)cc2)nn1 | 23.1 µM (active) | -5.38
30 | Cc1ccccc1S(=O)(=O)NCC1CCCO1 (stereo unspecified) | inactive | -3.81
31 | CCOC(=O)Cc1csc(SCC(=O)NC(C)C23CC4CC(CC(C4)C2)C3)n1 (stereo unspecified) | 1.64 µM (active) | 5.41
32 | COc1ccc(CCNC(=O)C2CCN(S(=O)(=O)c3cnc[nH]3)CC2)cc1OC | inactive | 4.12
33 | COc1ccc(Cl)cc1S(=O)(=O)N(C)CC(=O)NCc1ccc2c(c1)OCO2 | inactive | 13.5
34 | COc1cccc(/C=N/NC(N)=S)c1OCc1cccc(Cl)c1 | 8.2 µM (active) | 0.0836
35 | CCc1cc(C(=O)Nc2ncccc2O)sc1C | inactive | -6.68
36 | O=C1CNC(=O)N1CC(=O)N1CCCc2ccccc21 | 29.1 µM (active) | -34.5
37 | COc1ccccc1N1CCN(C(c2cccs2)c2nnnn2C2CCCC2)CC1 (stereo unspecified) | inactive | -7.64
38 | COc1cc2c(cc1OC)CN(c1ccc3ccccc3n1)CC2 | 14.6 µM (active) | -10.9
39 | O=C(O)CC(NC(=O)c1ccco1)c1ccco1 (stereo unspecified) | inactive | 3.18
40 | O=C1C(NS(=O)(=O)c2cccs2)=C(N2CCOCC2)C(=O)c2ccccc21 | inactive | -7.78
41 | CCOc1ccc(CCNC(=O)c2ccc(=O)[nH]c2)cc1OCC | inactive | 0.381
42 | O=S(=O)(Nc1ccc2cn[nH]c2c1)c1ccc(Cl)cc1 | inactive | 
43 | Cc1ccc(C(=O)NNC(=O)c2ccc(S(=O)(=O)N3CCOCC3)cc2)cc1 | inactive | 13.5
44 | Cc1ccc2nc(SCC(=O)N3CCOCC3)[nH]c2c1 | inactive | -6.28
45 | O=C(C/C=N/OCc1ccc(Cl)cc1Cl)c1ccc(Cl)cc1 | inactive | 4.16
46 | CCCCCC(=O)Nc1cc(N(C)C)nc2ccccc12 | inactive | 6.14
47 | O=C(NC1CC1)C1=C[C@H](c2ccc3c(c2)OCO3)C[C@H](OCc2ccc(CO)cc2)O1 | inactive | 3.05
